# Test results published in the supplement of paper PMC9492666.
# Where a name gives a salt, the structure may show the parent alone.
# What was measured:
# HCC1937 = test: relative cell viability, compound + erastin, vs DMSO (fraction of DMSO control); higher = less growth inhibition; details: 72 h
# MDA-MB-231 = test: as above; details: 72 h
# 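Further: viability read by CCK-8 kit in 96-well plates, part of a combination screen pairing lipid-metabolism-targeting compounds with erastin.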
smiles,measurement,setting,value
CCN(CC)Cc1ccc(C(=O)N(CCc2ccccc2OC)[C@@H]2CCNC2)cc1 + CCOc1ccccc1-n1c(C(C)N2CCN(C(=O)COc3ccc(Cl)cc3)CC2)nc2ccccc2c1=O [erastin],relative cell viability,HCC1937,0.872
same,relative cell viability,MDA-MB-231,0.726
C=C1C[C@]2(O)O[C@@]3(CC2=C(C)C)[C@@H](C)CC[C@@H]13 [Isocurcumenol] + CCOc1ccccc1-n1c(C(C)N2CCN(C(=O)COc3ccc(Cl)cc3)CC2)nc2ccccc2c1=O [erastin],relative cell viability,HCC1937,0.566
same,relative cell viability,MDA-MB-231,0.662
COC(=O)c1cc(Cl)c(O)c(S(=O)(=O)Nc2cc(-c3ccccc3)c(F)cc2F)c1 + CCOc1ccccc1-n1c(C(C)N2CCN(C(=O)COc3ccc(Cl)cc3)CC2)nc2ccccc2c1=O [erastin],relative cell viability,HCC1937,0.728
same,relative cell viability,MDA-MB-231,0.806
Cc1cc(C)c(S(=O)(=O)N(CCc2cccc(Br)c2)Cc2ccc(-c3cccc(S(C)(=O)=O)c3)cc2)c(C)c1 + CCOc1ccccc1-n1c(C(C)N2CCN(C(=O)COc3ccc(Cl)cc3)CC2)nc2ccccc2c1=O [erastin],relative cell viability,HCC1937,0.537
same,relative cell viability,MDA-MB-231,0.777
O=C(CCCCCCCC(=O)NCCO)NCCO [Adelmidrol] + CCOc1ccccc1-n1c(C(C)N2CCN(C(=O)COc3ccc(Cl)cc3)CC2)nc2ccccc2c1=O [erastin],relative cell viability,HCC1937,0.701
same,relative cell viability,MDA-MB-231,0.73
CN1CCN(c2ccc(/C=C(\C#N)c3ccccc3Br)cc2)CC1 [DG172 (dihydrochloride)] + CCOc1ccccc1-n1c(C(C)N2CCN(C(=O)COc3ccc(Cl)cc3)CC2)nc2ccccc2c1=O [erastin],relative cell viability,HCC1937,0.672
same,relative cell viability,MDA-MB-231,0.608
C[C@]12C=CC(=O)N[C@@H]1CC[C@@H]1[C@@H]2CC[C@]2(C)[C@@H](C(=O)Nc3cc(C(F)(F)F)ccc3C(F)(F)F)CC[C@@H]12 [Dutasteride] + CCOc1ccccc1-n1c(C(C)N2CCN(C(=O)COc3ccc(Cl)cc3)CC2)nc2ccccc2c1=O [erastin],relative cell viability,HCC1937,0.573
same,relative cell viability,MDA-MB-231,0.596
CC(C)[C@H](N=C(NS(=O)(=O)c1ccc(Cl)cc1)N1C[C@H](c2ccccc2)C(c2ccc(Cl)cc2)=N1)C(N)=O + CCOc1ccccc1-n1c(C(C)N2CCN(C(=O)COc3ccc(Cl)cc3)CC2)nc2ccccc2c1=O [erastin],relative cell viability,HCC1937,0.483
same,relative cell viability,MDA-MB-231,0.429
c1cc(-c2cnn3cc(-c4ccc(OCCN5CCCCC5)cc4)cnc23)ccn1 [Dorsomorphin dihydrochloride] + CCOc1ccccc1-n1c(C(C)N2CCN(C(=O)COc3ccc(Cl)cc3)CC2)nc2ccccc2c1=O [erastin],relative cell viability,HCC1937,0.0948
same,relative cell viability,MDA-MB-231,0.362
CCc1c(-c2ccccc2)c(-c2ccccc2)nn1-c1ccccc1-c1cccc(OCC(=O)O)c1 + CCOc1ccccc1-n1c(C(C)N2CCN(C(=O)COc3ccc(Cl)cc3)CC2)nc2ccccc2c1=O [erastin],relative cell viability,HCC1937,0.84
same,relative cell viability,MDA-MB-231,0.861
COc1ccc(-c2cc(=O)c3c(O)c(OC)c(OC)c(OC)c3o2)cc1OC + CCOc1ccccc1-n1c(C(C)N2CCN(C(=O)COc3ccc(Cl)cc3)CC2)nc2ccccc2c1=O [erastin],relative cell viability,HCC1937,0.573
same,relative cell viability,MDA-MB-231,0.784
O=C(Nc1ccc(C(O)(C(F)(F)F)C(F)(F)F)cc1)c1ccccc1Cl + CCOc1ccccc1-n1c(C(C)N2CCN(C(=O)COc3ccc(Cl)cc3)CC2)nc2ccccc2c1=O [erastin],relative cell viability,HCC1937,0.769
same,relative cell viability,MDA-MB-231,0.844
Cc1nc(Nc2cnn(C3CCNCC3)c2)nc2c1N(C)C(=O)c1cc3ccccc3cc1N2C + CCOc1ccccc1-n1c(C(C)N2CCN(C(=O)COc3ccc(Cl)cc3)CC2)nc2ccccc2c1=O [erastin],relative cell viability,HCC1937,0.215
same,relative cell viability,MDA-MB-231,0.421
CC(C)(C)c1ccc(-c2nc3ccccc3[nH]2)cc1 + CCOc1ccccc1-n1c(C(C)N2CCN(C(=O)COc3ccc(Cl)cc3)CC2)nc2ccccc2c1=O [erastin],relative cell viability,HCC1937,0.225
same,relative cell viability,MDA-MB-231,0.295
CCOP(=O)(OCC)C(=Cc1cc(C(C)(C)C)c(O)c(C(C)(C)C)c1)P(=O)(OCC)OCC + CCOc1ccccc1-n1c(C(C)N2CCN(C(=O)COc3ccc(Cl)cc3)CC2)nc2ccccc2c1=O [erastin],relative cell viability,HCC1937,0.534
same,relative cell viability,MDA-MB-231,0.648
C[N+](C)(C)CC(O)CC(=O)[O-] (stereo not drawn) [L(-)-Carnitine] + CCOc1ccccc1-n1c(C(C)N2CCN(C(=O)COc3ccc(Cl)cc3)CC2)nc2ccccc2c1=O [erastin],relative cell viability,HCC1937,0.781
same,relative cell viability,MDA-MB-231,0.91
"CC(C)=CCC(O)C1=CC(=O)c2c(O)ccc(O)c2C1=O (single isomer, unassigned; (+)) [(+)-Shikonin] + CCOc1ccccc1-n1c(C(C)N2CCN(C(=O)COc3ccc(Cl)cc3)CC2)nc2ccccc2c1=O [erastin]",relative cell viability,HCC1937,0.159
same,relative cell viability,MDA-MB-231,0.494
COc1ccc(C(=O)/C=C/c2ccccc2)cc1 [4'-Methoxychalcone] + CCOc1ccccc1-n1c(C(C)N2CCN(C(=O)COc3ccc(Cl)cc3)CC2)nc2ccccc2c1=O [erastin],relative cell viability,HCC1937,0.54
same,relative cell viability,MDA-MB-231,0.54
CCN(CC)CCN(Cc1ccc(-c2ccc(C(F)(F)F)cc2)cc1)C(=O)Cn1c(SCc2ccc(F)cc2)nc(=O)c2c1CCC2 [Darapladib] + CCOc1ccccc1-n1c(C(C)N2CCN(C(=O)COc3ccc(Cl)cc3)CC2)nc2ccccc2c1=O [erastin],relative cell viability,HCC1937,0.0574
same,relative cell viability,MDA-MB-231,0.296
COc1cc(N2CCN(C)CC2)ccc1Nc1ncc2c(n1)N(C)c1ccccc1C(=O)N2 + CCOc1ccccc1-n1c(C(C)N2CCN(C(=O)COc3ccc(Cl)cc3)CC2)nc2ccccc2c1=O [erastin],relative cell viability,HCC1937,0.365
same,relative cell viability,MDA-MB-231,0.788
C[C@H](CCC(=O)O)[C@H]1CC[C@H]2[C@@H]3C[C@H](O)[C@@H]4C[C@H](O)CC[C@]4(C)[C@H]3CC[C@]12C [Hyodeoxycholic acid] + CCOc1ccccc1-n1c(C(C)N2CCN(C(=O)COc3ccc(Cl)cc3)CC2)nc2ccccc2c1=O [erastin],relative cell viability,HCC1937,0.767
same,relative cell viability,MDA-MB-231,0.881
CCCc1cc(-c2nc(-c3ccc(NS(C)(=O)=O)cc3)cs2)ccn1 + CCOc1ccccc1-n1c(C(C)N2CCN(C(=O)COc3ccc(Cl)cc3)CC2)nc2ccccc2c1=O [erastin],relative cell viability,HCC1937,0.394
same,relative cell viability,MDA-MB-231,0.651
